# Bioassay records: PubChem BioAssay, National Center for Advancing Translational Sciences (NCATS)
# PLK1 PBD inh = PLK1 (human) polo-box domain binding inhibition; P53350; Plk1 PBD binding of FITC phosphopeptide, fluorescence polarization; Potency, µM, inactives show max response, negative = inhibition, usual class: inhibitors; 2.8% of 360,000 active; further: series mostly up to about 57 µM; on the % scale 0 is the no-effect control and ±100 the full control effect; nearly all actives have a fitted effect of over 65% in size
# HP1b binding inh = blocks HP1-beta chromodomain binding to methylated histone tails. P83916. 0.56% of 390,000 active. AlphaScreen HP1-beta / biotin-H3K9me3 peptide binding. AID 540317. Potency, µM (series often up to 114 µM), without a hit: top-dose activity change, negative = inhibition, hits mostly inhibitors; further: nearly all actives have a fitted effect of over 70% in size
# Target sequence (P83916 whole entry, looked up): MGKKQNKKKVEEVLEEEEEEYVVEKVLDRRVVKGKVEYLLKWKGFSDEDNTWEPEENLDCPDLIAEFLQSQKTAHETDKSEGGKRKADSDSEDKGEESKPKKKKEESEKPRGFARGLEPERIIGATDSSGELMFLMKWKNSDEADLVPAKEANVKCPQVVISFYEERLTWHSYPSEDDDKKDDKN
#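 HP1-beta protein (50 nM final) preincubated 30 min at room temperature with biotinylated H3(1-18)K9me3 peptide (50 nM) in PBS pH 7.4, 0.01% Tween-20, then compound added for 30 min. AlphaScreen streptavidin donor/nickel chelate acceptor beads (10 ug/mL final), 30 min dark, luminescence read.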
# BAZ2B inh = BAZ2B (human) inhibition; Q9UIF8; AlphaScreen BAZ2B-H3K14Ac peptide displacement; Potency, µM (highest dose often 114 µM), for the others: at the highest dose activity change, negative = inhibition, actives largely listed as inhibitors; 4.4% of 360,000 active; further: on the % scale 0 is the no-effect control and ±100 the full control effect; nearly all actives have a fitted effect of over 60% in size
#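 Complex of BAZ2B and biotin-H3K14Ac (50 nM apiece) forms over 30 min at RT, then faces library compounds up to 110 uM for another 30 min; AlphaScreen beads added, 20 min dark incubation, luminescence read.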
# JMJD2A Tudor inh = blocks the human JMJD2A Tudor domain; 4.4% of 390,000 active; O75164; Potency, µM (doses to about 114 µM), without a hit: at the top dose activity change, negative = inhibition, hits mostly inhibitors; AID 504339; AlphaScreen JMJD2A-Tudor / H3K4me3 peptide binding; further: on the % scale 0 is the no-effect control and ±100 the full control effect; nearly all actives have a fitted effect of over 50% in size
# G9a block = G9a (human) methyltransferase inhibition | Q96KQ7 | G9a H3K9 monomethylation, AlphaScreen, 2 h | Potency, µM (series often up to 102 µM), for inactives: top-dose activity, negative = inhibition, hits mostly inhibitors | 8.8% of 350,000 active; further: on the % scale 0 is the no-effect control and ±100 the full control effect; nearly all actives have a fitted effect of over 75% in size
# Target sequence (Q96KQ7 913-1193 limits assumed): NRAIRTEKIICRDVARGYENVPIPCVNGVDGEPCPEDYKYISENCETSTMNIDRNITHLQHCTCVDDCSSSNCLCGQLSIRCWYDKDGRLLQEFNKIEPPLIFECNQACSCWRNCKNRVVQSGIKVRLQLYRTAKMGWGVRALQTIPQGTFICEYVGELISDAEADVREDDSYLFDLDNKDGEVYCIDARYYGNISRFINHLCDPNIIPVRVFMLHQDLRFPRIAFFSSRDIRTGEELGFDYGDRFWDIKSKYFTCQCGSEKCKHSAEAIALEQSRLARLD
#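 Compounds were preincubated with 20 nM G9a for 15 min, after which biotinylated H3K9 peptide (500 nM) and SAM (20 uM) started a 2 h room-temperature reaction. Monomethylated product was quantified by antibody-based AlphaScreen chemiluminescence.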
# Sfp inh = inhibitors of Bacillus subtilis Sfp phosphopantetheinyl transferase; Potency, µM, without a hit: largest response in the series, negative = inhibition, hits mostly inhibitors; AID 1490; Biochemical Sfp PPTase activity, qHTS; Q9F4F7; 3.5% of 310,000 active;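 further: the enzyme is Sfp with the accession as filed and its product quenches rhodamine fluorescence; 0% = enzyme reaction without inhibitor and -100% = no enzyme wells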
#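 After 15 min at room temperature with compound, 15 nM Sfp received 5 uM rhodamine-CoA plus 12.5 uM BHQ-2-ybbR (50 mM Hepes pH 7.6, 10 mM MgCl2). Rate came from the fluorescence difference over 30 min, ex 525/em 598 nm.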
# Starred values were filed as active, the others as inactive; ? = inconclusive; . = not tested or not shown; [ ] = remark or other dose. Most compounds without a hit are left out; they make up all but 12% or so of the library. The call rests on the fitted dose curve; in most records, active means well fitted curve in the direction sought with a large enough effect; inconclusive means small, poorly fitted or top-dose-only effect, or another doubt; inactive means no such curve, though single readings can be large; an effect the other way counts as inactive or inconclusive. Potency means the concentration at half of the fitted maximal effect.
SMILES,PLK1 PBD inh,HP1b binding inh,BAZ2B inh,JMJD2A Tudor inh,G9a block,Sfp inh
OC(CNCCC1C=Nc2ccccc21)Cn1c2ccc(Cl)cc2c2cc(Cl)ccc21 (stereo not given),-9%,?,40µM*,40µM*,?,11µM*
Cc1cc(NS(=O)(=O)c2ccc3c(c2)CCC(=O)N3)ccc1F,.,.,.,-13%,.,.
CCc1nn2cc(C(=O)c3cc(C)ccc3O)cnc2c1-c1ccc(F)cc1,-2%,15%,?,?,45µM*,0%
N#CC1=C(N)N(c2ccc(Br)cc2)C2=C(C(=O)CCC2)C1c1cccnc1 (stereo not given),-14%,43%,-38%,-21%,11µM*,5.6µM*
Cc1cc2oc(C(=O)Nc3nc(-c4ccccc4)ns3)c(C)c2cc1Cl,.,35%,0%,-5%,-22%[59 µM],.
Cc1ccc2nc(N3CCC(C(=O)N4CCN(c5cccc(Cl)c5)CC4)CC3)[nH]c2c1,.,0%[57 µM],71µM*,56µM*,-36%[59 µM],.
Cn1cccc1/C=N/N1CCN(c2ccccc2)CC1,-13%,?,50µM*,-11%[11.4 µM],32µM*,28µM*
Clc1ccc(-c2csc(Nc3ccccc3)[n+]2Cc2ccco2)c(Cl)c1,-8%,?,25µM*,-36%,32µM*,?
COc1cccc(-n2nnnc2SCC(=O)Nc2ccc(NC(C)=O)cc2)c1,24µM*,3%,1%,?,19%,-3%
CCOc1ccc(NC(=O)c2sc3nc(N4CCOCC4)c4c(c3c2N)CC(C)(C)OC4)cc1,-13%,25%,-3%,10%,79µM*,-15%
Cc1cccc2sc(NC(=O)C3c4ccccc4Oc4ccccc43)nc12,-6%,36%,-8%,-11%,-3%,12%
NNC(=S)NCc1cccnc1,5%,10%,0%,?,1.4µM*,63µM*
CNCCCOc1ccc(C)cc1Br,-5%,?,56µM*,3.2µM*,?,-1%
O=C(O)c1cccc(S(=O)(=O)N2CCN(Cc3ccc4c(c3)OCO4)CC2)c1,-11%,-11%,6%,-16%,-10%,7%
CNC(=S)N(Cc1ccco1)Cc1cc2cc(OC)ccc2[nH]c1=O,-8%,-3%,-8%,-22%,.,1%
CS(=O)(=O)N(CC(=O)N1CCN(Cc2ccc3c(c2)OCO3)CC1)Cc1ccc(Cl)cc1,-2%,7%,56µM*,-27%,?,-3%
C#CCOCCOCCOCCNc1nc(N2CCN(C(=O)[C@H](CCC(=O)O)n3cc(C(N)Cc4ccc(O)cc4)nn3)CC2)nc(N2CCN(C(=O)[C@H](Cc3ccc(O)cc3)n3cc(C(N)[C@H](C)CC)nn3)CC2)n1 (stereo not given in full),.,.,50µM*,.,-26%[12.7 µM],-15%
C[C@@H]1C(=O)O[C@@H]1[C@@H](C)CO[Si](c1ccccc1)(c1ccccc1)C(C)(C)C,.,43%,.,17%,.,21%
COc1ccc(-c2sc(Nc3ccccc3)n[n+]2-c2ccccc2)cc1Br,?,2%,50µM*,79µM*,-48%[12.7 µM],.
Oc1ccccc1/C=N/Nc1nn[nH]n1,0%,59%,45µM*,56µM*,40µM*,-6%
C/C(=N\Nc1nc2ccccc2[nH]1)c1ccc(N2CCOCC2)cc1,0%,?,20µM*,35µM*,50µM*,-23%
Cc1c(CC(=O)NCCCCCC(=O)O)c(=O)oc2cc3c(cc12)CCC(C)(C)O3,3%,49%,2%,-6%,13%,4%
O=c1[nH]c(NC2CCCCC2)nnc1Cc1ccccc1,-12%,24%,-9%,50µM*,?,11%
NS(=O)(=O)c1ccc(N=Nc2c(O)ccc3ccccc23)cc1,5%,-12%,?,-28%,35µM*,13%
COc1cc(CN2CCN(C(=O)CC(C)C)CC2)c([N+](=O)[O-])cc1OC,3%,?,45µM*,22µM*,18µM*,?
SMILES,PLK1 PBD inh,HP1b binding inh,BAZ2B inh,JMJD2A Tudor inh,G9a block,Sfp inh
CC1CC(C)(C)CC2(C1)NC(=O)N(CC(=O)Nc1cc(C(F)(F)F)ccc1N1CCCCC1)C2=O (stereo not given),-6%,30%,.,-17%,.,.
O=Cc1cccn1-c1cccc([N+](=O)[O-])c1,?,?,0%,-23%,.,?
Cc1ccc(NC(=S)N2CCN(C(=O)c3ccccc3)CC2)c(C)c1,27µM*,14%,.,-33%,17%,2%
CC1=C(c2ccc(C)c(C)c2)S(=O)(=O)N(Cc2ccc(C(=O)Nc3cc(F)ccc3F)cc2)C1=O,.,-5%,-8%,-2%,-4%[59 µM],.
Cc1ccc(NC(=O)c2cc(N3C(=O)CCC3=O)ccc2N2CCCCC2)cc1,-5%,17%,-15%,-26%,19%,16%
O=C(N/N=C/c1cc(Cl)ccc1O)c1ccccc1Br,-18%,23%,?,79µM*,-35%,4%
O=C(NC1CCCC1)C(c1cccnc1)N(Cc1ccccc1)C(=O)c1csnn1 (stereo not given),4%,-7%,-1%,4%,23%,19%
COc1cc(SC)ccc1C(=O)N1CCN(c2ccccc2)CC1,-6%,11%,0%,-20%,9%,15%
COc1cccc(C(=O)O/N=C(\N)c2ccccn2)c1OC,24µM*,21%,3%,?,13%[2.33 µM],0%
COc1cccc(N2CCN(c3ccc4nnc(CCC(=O)Nc5ccc(F)cc5)n4n3)CC2)c1,-9%,14%,-27%,-10%,56%,11%
CCn1cc2nc(SCc3cccc(OC)c3)n(Cc3ccc(Cl)cc3)c(=O)c2n1,.,8%,-6%,-13%,-41%[59 µM],.
Cc1ccc(S(=O)(=O)N2CCN(C(=O)CC(C)n3nc(C)c(Cl)c3C)CC2)cc1C (stereo not given),-3%,18%,-24%,-5%,.,-7%
CO[C@@H]1C[C@H](O[C@H]2[C@@H](C)[C@H](O[C@@H]3O[C@@H](C)C[C@@H](N(C)C)[C@@H]3OC(C)=O)[C@H](C)C[C@]3(CO3)C(=O)[C@H](C)[C@H](OC(C)=O)[C@H](C)[C@H](C)OC(=O)[C@@H]2C)O[C@H](C)[C@@H]1OC(C)=O,.,.,.,.,27%[21.5 µM],12%
NCCC(=O)NCCc1cnc[nH]1,-28%,18%,5%,?,-1%[59 µM],-4%
O=C(Nc1cccc(F)c1)C1CC(=O)N(c2ccc(Cl)cc2)C1 (stereo not given),?,26%,-6%,1%[57.1 µM],-26%[2.33 µM],3%
CCOc1cc(/C=N/n2cnnc2)cc(Br)c1O,-2%,-6%,-7%,-7%,?,8%
CN(C(=O)/C=C/c1ccc([N+](=O)[O-])s1)c1ccccc1,?,-14%,40µM*,?,45µM*,-4%
CN(C)S(=O)(=O)c1cc(NC(=O)CN2CCOCC2)ccc1Cl,24µM*,-1%,-5%,14µM*,23%,24%
